The record followed here is PubChem BioAssay.

The source made the active and inactive calls.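 How the source made its calls, unless noted: active means inhibition of the reporter signal at or above 50%; inactive means inhibition below 50%.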

Experiment [1] is described as follows: inhibitors of TNFa-induced NFkB p65 translocation, primary screen, imaging, HUVEC, MLSMR starter and 10KST1 sets (AID 438;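 active means inhibition above 20% together with a positive visual image hit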;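 further: compound added about 3h40 before a 20 min TNFalpha stimulation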;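 on inhibition: signal is the nuclear over cytoplasmic p65 intensity ratio per well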). The settings on record: HUVEC TNFa-induced p65 nuclear translocation; cell count: measured here: nuclei count (cytotoxicity indicator), at 2.08 µM; inhibition: at 2 µM, stronger effect = higher value, 0% TNFa-plus-vehicle, 100% no-TNFa wells.
Experiment [2] can be described thus: reduction of polyQ htt aggregates in cells – imaging, exon1htt(103Q)mCFP cells, high-content imaging, primary screen (AID 483;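 active means visual image review flags a hit and inhibition of aggregation exceeds 20%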;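 further: compound exposure lasted 3 days before fixation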;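 on nuclei count: percent of the per-plate median nuclei count of sample wells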). The settings on record: exon1htt(103Q)mCFP cell line, aggregate imaging, at 2 µM; inhibition of aggregation: stronger effect = higher value; nuclei count: measured here: cell count, toxicity.
The nature of experiment [3]: endothelial E-selectin expression blockers – imaging, HUVEC, immunofluorescence, MLSMR starter and 10KST1 sets, primary screen (AID 487;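 active means visually confirmed hit in the image check and inhibition above 20%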;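 on inhibition: signal is fraction of cell area covered by stained E-selectin grains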;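 on nuclei count: 100% = median nuclei count of all wells on the same plate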). The settings on record: HUVEC TNFalpha-induced E-selectin immunofluorescence imaging, at 2 µM; inhibition: stronger effect = higher value; nuclei count: measured here: cell number, toxicity.
In experiment [4] the target is Voltage-gated potassium channel subunit beta-2 (Rattus norvegicus) (UniProt P62483). The experiment is described as follows: inhibitors of rat Kvbeta2 reductase activity – biochemical, NADPH fluorescence, primary screen (AID 622;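 active means fluorescence slope higher than the sample average by over 3 SD, cut at about -0.22 in these data, passing the limit was not always enough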;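 further: slope of raw intensity against log time taken from 70 to 1610 s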). The settings on record: recombinant KvBeta, 4-cyanobenzaldehyde reduction, at 10 µM, stronger effect = higher value.
Sequence of Voltage-gated potassium channel subunit beta-2 (Rattus norvegicus) (P62483 whole entry, looked up): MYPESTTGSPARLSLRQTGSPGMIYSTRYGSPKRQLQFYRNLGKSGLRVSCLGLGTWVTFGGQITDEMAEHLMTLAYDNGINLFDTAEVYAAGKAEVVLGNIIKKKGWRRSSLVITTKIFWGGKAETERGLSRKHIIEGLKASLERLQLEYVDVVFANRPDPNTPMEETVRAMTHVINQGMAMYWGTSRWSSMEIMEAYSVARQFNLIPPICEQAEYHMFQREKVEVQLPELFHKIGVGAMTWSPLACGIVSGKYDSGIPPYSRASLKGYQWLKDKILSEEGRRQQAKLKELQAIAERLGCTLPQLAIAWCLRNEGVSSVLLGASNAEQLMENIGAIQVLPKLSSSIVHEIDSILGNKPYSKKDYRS
For experiment [5] the target is unchanged. The experiment is described as follows: enhancers of rat Kvbeta2 NADPH turnover – biochemical, NADPH fluorescence, primary screen (AID 623;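 active means NADPH fluorescence slope more negative than the mean of all samples by about 3 SD, 99.7% confidence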;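 further: fluorescence intensity change per second fitted from 20 to 320 s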). The settings on record: Recombinant KvBeta, NADPH fluorescence decrease slope, 10 min; at 10 µM; stronger effect = lower value.
The target of experiment [6] is Alpha-2C adrenergic receptor (Homo sapiens) (UniProt P18825). The experiment is described as follows: compounds altering alpha2C-coupled GIRK flux – cell-based, HEK293 alpha2C/GIRK1/2, thallium flux, primary screen (AID 624;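 active means fluorescence slope after compound addition differing from the mean of all screened samples at 99.7% confidence, in either direction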;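 further: slope of fluorescence ratio to pre-addition baseline per second over 15 to 24 s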). The settings on record: thallium flux BTC fluorescence, at 10 µM, actives lie on both sides.
Sequence of Alpha-2C adrenergic receptor (Homo sapiens) (P18825 whole entry, looked up): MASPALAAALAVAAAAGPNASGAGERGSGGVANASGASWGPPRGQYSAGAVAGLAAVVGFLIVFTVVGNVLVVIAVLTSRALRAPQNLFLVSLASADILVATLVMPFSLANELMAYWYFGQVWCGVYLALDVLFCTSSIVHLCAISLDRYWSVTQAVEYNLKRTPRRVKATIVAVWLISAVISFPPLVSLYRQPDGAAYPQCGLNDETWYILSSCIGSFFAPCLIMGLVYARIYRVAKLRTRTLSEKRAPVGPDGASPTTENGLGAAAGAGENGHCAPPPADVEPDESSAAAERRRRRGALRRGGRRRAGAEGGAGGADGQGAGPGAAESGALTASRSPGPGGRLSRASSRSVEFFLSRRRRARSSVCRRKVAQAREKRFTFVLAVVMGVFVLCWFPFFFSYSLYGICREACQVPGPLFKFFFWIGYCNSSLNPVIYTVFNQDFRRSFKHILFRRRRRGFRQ
Experiment [7] can be described thus: blockers of RIG-like receptor reporter activation – cell-based, Sendai virus stimulus, luciferase, 10K MLSCN set, TLR/RLR signaling modifier project, primary screen (AID 602276;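 active means inhibition at or above 50% at 10 µM; inactive means inhibition below 50%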;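 further: firefly luciferase from ISG56 promoter only with Renilla not read in this screen; 0% = Sendai virus plus DMSO and 100% = medium plus DMSO without virus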). The settings on record: HEK293 RL24 IRF3 luciferase reporter, at 10 µM, stronger effect = higher value. (In a reporter assay the amount or activity of a reporter protein is the signal.)
A short description of experiment [8]: TLR3 IRF3 reporter activation blockers – cell-based, poly I:C stimulus, luciferase, 10K MLSCN set, primary screen (AID 602277). The settings on record: HEK293-TLR3 RL24 IRF3 luciferase reporter, at 10 µM, stronger effect = higher value.

For the compound `COc1ccc(S(=O)(=O)Nc2ccc(F)c(F)c2)cc1Cl`, the cell count in experiment [1] turned out to be 723. The inhibition in experiment [1] was 8.5% (inactive); in experiment [3], -8.3% (inactive); in experiment [7], 8.01% (inactive); in experiment [8], 31.5% (inactive). The inhibition of aggregation in experiment [2] is 5.1% (inactive). Further, the nuclei count in experiment [2] amounted to 102%; in experiment [3], 98.5%. Further, in experiment [4], the fluorescence slope was -0.496 (inactive). In addition, the NADPH fluorescence slope in experiment [5] is -1.9e-05 (inactive). In experiment [6], the slope was 0.0057 (inactive).
For `CC(C)(C)NC(=O)C(c1ccco1)N(C(=O)Cn1nnc(-c2ccc(F)cc2)n1)c1ccccc1F` (centres undefined), in experiment [1], the cell count stood at 562. For the same compound, the inhibition was 1.2% (inactive) in experiment [1], -96.2% (inactive) in experiment [3], 10.9% (inactive) in experiment [7] and 39.7% (inactive) in experiment [8]. For the same compound, in experiment [2], the inhibition of aggregation was 14.8% (inactive). Further, the nuclei count in experiment [2] was found to be 96.5%; in experiment [3], 127%. Moreover, the fluorescence slope in experiment [4] is -0.56 (inactive). In addition, the NADPH fluorescence slope in experiment [5] is -6.1e-05 (inactive). Moreover, the slope in experiment [6] is 0.00563 (inactive).
For the compound `CCOC(=O)N1CCC(N2C(=O)c3ccccc3C2Nc2cc(Cl)c(OC)cc2OC)CC1` (centres undefined), the cell count in experiment [1] worked out at 761. Further, the inhibition in experiment [1] is -2.3% (inactive); in experiment [3] it was -35.7% (inactive); in experiment [7], -7.31% (inactive); in experiment [8], 4.34% (inactive). In addition, in experiment [2], the inhibition of aggregation is -25.4% (inactive). The nuclei count turned out to be 111% in experiment [2] and 114% in experiment [3]. Besides, in experiment [4], the fluorescence slope is -0.596 (inactive). In addition, in experiment [5], the NADPH fluorescence slope was -3.8e-05 (inactive). Moreover, the slope in experiment [6] was 0.0052 (inactive).
As for `CCOC(=O)C1CCCN(c2c(Nc3ccc(C)c(C)c3)c(=O)c2=O)C1` (centres undefined), in experiment [1], the cell count is 613. Besides, the inhibition was 9% (inactive) in experiment [1], -103% (inactive) in experiment [3], -6.09% (inactive) in experiment [7] and 32.9% (inactive) in experiment [8]. Moreover, the inhibition of aggregation in experiment [2] was 2.3% (inactive). Also, the results for the nuclei count in experiment [2] and in experiment [3] were 104% and 131%, respectively. The fluorescence slope in experiment [4] is -0.539 (inactive). Further, the NADPH fluorescence slope in experiment [5] is 6.2e-06 (inactive). The slope in experiment [6] is 0.00607 (inactive).
`Cc1ccc2c(c1)NC(=O)C(CC(=O)NC1CCCCC1C)O2` (centres undefined): the cell count in experiment [1] worked out at 611. The inhibition was 2% (inactive) in experiment [1], 21.5% (inactive) in experiment [3], 9.73% (inactive) in experiment [7] and 1.78% (inactive) in experiment [8]. Further, the inhibition of aggregation in experiment [2] is 22% (inactive). For the same compound, the figures for the nuclei count in experiment [2] and in experiment [3] were 86.3% and 114%, respectively. For the same compound, the fluorescence slope in experiment [4] is -0.51 (inactive). In experiment [5], the NADPH fluorescence slope was -4.1e-05 (inactive). In addition, in experiment [6], the slope is 0.00567 (inactive).
On to `CCC(C)(C)n1nnnc1C(c1ccc(OC)c(OC)c1)N1CCN(c2ccc(F)cc2)CC1` (centres undefined), for which the cell count in experiment [1] is 406. In addition, the inhibition is 4% (inactive) in experiment [1], 10.4% (inactive) in experiment [3], 14% (inactive) in experiment [7] and 43.5% (inactive) in experiment [8]. Further, the inhibition of aggregation in experiment [2] is -1% (inactive). Besides, the results for the nuclei count in experiment [2] and in experiment [3] were 96.8% and 106%, respectively. For the same compound, the fluorescence slope in experiment [4] was -0.442 (inactive). Besides, in experiment [5], the NADPH fluorescence slope is -2.6e-05 (inactive). Also, in experiment [6], the slope is 0.00413 (inactive).
In the case of `COc1ccc(C2CC(=O)C(C=NCCCN3CCOCC3)=C(O)C2)cc1` (centres undefined), in experiment [1], the cell count worked out at 392. The inhibition is -4.9% (inactive) in experiment [1], 3% (inactive) in experiment [3], 14.7% (inactive) in experiment [7] and 32.7% (inactive) in experiment [8]. For the same compound, the inhibition of aggregation in experiment [2] was 14% (inactive). Besides, the nuclei count in experiment [2] amounted to 80.7%; in experiment [3] it was 87.7%. For the same compound, in experiment [4], the fluorescence slope was -0.351 (inactive). Moreover, the NADPH fluorescence slope in experiment [5] is -1.5e-05 (inactive). For the same compound, the slope in experiment [6] was 0.00635 (inactive).
As to `CCCCCc1c(O)nc(SCC(=O)NCC2CCCO2)[nH]c1=O` (centres undefined), the cell count in experiment [1] is 579. In addition, the inhibition in experiment [1] is 7.7% (inactive); in experiment [3], -51.3% (inactive); in experiment [7] it was 3.21% (inactive); in experiment [8], 1.9% (inactive). Further, in experiment [2], the inhibition of aggregation was -2.5% (inactive). Besides, the nuclei count in experiment [2] came to 108%; in experiment [3] it was 111%. Further, in experiment [4], the fluorescence slope was -0.417 (inactive). In experiment [5], the NADPH fluorescence slope was 3.1e-05 (inactive). Moreover, the slope in experiment [6] was 0.00681 (inactive).
For the compound `O=C(CCN1C(=O)C2C3C=CC(C3)C2C1=O)Nc1c(F)cc(F)cc1Br` (centres undefined), the cell count in experiment [1] came to 827. The inhibition was -6.6% (inactive) in experiment [1], -21.9% (inactive) in experiment [3], -0.108% (inactive) in experiment [7] and 11.7% (inactive) in experiment [8]. Also, the inhibition of aggregation in experiment [2] is 16.5% (inactive). Further, the nuclei count in experiment [2] stood at 95.3%; in experiment [3], 120%. In addition, the fluorescence slope in experiment [4] was -0.587 (inactive). In addition, the NADPH fluorescence slope in experiment [5] was -6.8e-05 (inactive). Also, in experiment [6], the slope was 0.00666 (inactive).
With `CC1(C)COCN1S(=O)(=O)c1ccc(C(=O)Nc2nnc(-c3ccc(Cl)s3)o2)cc1`, the cell count in experiment [1] amounted to 440. The inhibition in experiment [1] was 10.8% (inactive); in experiment [3], -26.4% (inactive); in experiment [7], 49.1% (inactive); in experiment [8], 36.9% (inactive). Moreover, the inhibition of aggregation in experiment [2] is -2.8% (inactive). Also, the nuclei count was found to be 98.3% in experiment [2] and 93.8% in experiment [3]. For the same compound, in experiment [4], the fluorescence slope was -0.545 (inactive). The NADPH fluorescence slope in experiment [5] was 1.8e-05 (inactive). Moreover, the slope in experiment [6] was 0.00616 (inactive).
For `COc1ccc2ccccc2c1CN1CCN(C)CC1`, the cell count in experiment [1] amounted to 441. Also, the inhibition is -7.1% (inactive) in experiment [1], -40.6% (inactive) in experiment [3], 7.96% (inactive) in experiment [7] and 27.9% (inactive) in experiment [8]. In experiment [2], the inhibition of aggregation was -14.9% (inactive). The nuclei count in experiment [2] turned out to be 93.7%; in experiment [3] it was 123%. Besides, in experiment [4], the fluorescence slope was -0.444 (inactive). Further, the NADPH fluorescence slope in experiment [5] is -0.000107 (inactive). Moreover, the slope in experiment [6] is 0.00594 (inactive).
With `Nn1c(SCC(=O)NC2CCCCC2)nnc1-c1ccc(Cl)cc1`, the cell count in experiment [1] was 376. The inhibition in experiment [1] is 0.7% (inactive); in experiment [3], -114% (inactive); in experiment [7], 14.6% (inactive); in experiment [8], 19% (inactive). Further, the inhibition of aggregation in experiment [2] is -1.9% (inactive). In addition, the figures for the nuclei count in experiment [2] and in experiment [3] were 106% and 108%, respectively. Further, in experiment [4], the fluorescence slope is -0.472 (inactive). In addition, in experiment [5], the NADPH fluorescence slope is 6.9e-06 (inactive). Further, the slope in experiment [6] was 0.00502 (inactive).
For the compound `O=C(CN1CCN(c2ccccn2)CC1)N1c2ccccc2CCc2ccccc21`, in experiment [1], the cell count turned out to be 568. For the same compound, the inhibition in experiment [1] is 3.3% (inactive); in experiment [3], 46.8% (inactive); in experiment [7] it was 13% (inactive); in experiment [8], 15.9% (inactive). Also, in experiment [2], the inhibition of aggregation is -0.5% (inactive). For the same compound, the nuclei count in experiment [2] turned out to be 103%; in experiment [3] it was 99.5%. In addition, in experiment [4], the fluorescence slope was -0.341 (inactive). In addition, the NADPH fluorescence slope in experiment [5] was -5.2e-05 (inactive). Besides, the slope in experiment [6] is 0.0046 (inactive).
For the compound `Cc1nc2ccc(S(=O)(=O)NC(C(=O)N3CCCC3)C(C)C)cc2s1` (centres undefined), the cell count in experiment [1] came out at 677. Further, the inhibition in experiment [1] was 1.8% (inactive); in experiment [3], -33% (inactive); in experiment [7] it was 12.9% (inactive); in experiment [8], 13.8% (inactive). Further, in experiment [2], the inhibition of aggregation is -21.4% (inactive). Besides, the nuclei count was found to be 111% in experiment [2] and 110% in experiment [3]. Besides, the fluorescence slope in experiment [4] is -0.613 (inactive). Also, in experiment [5], the NADPH fluorescence slope is 1.2e-05 (inactive). Also, in experiment [6], the slope was 0.00717 (inactive).

For orientation: inhibition means the drop in the measured response relative to a control, in per cent.
